Compound activity as filed in PubChem.
Compounds with a hit are over-represented: about 11% of the library has one in this group of screens.
Pf growth 96h = Primary qHTS for delayed death inhibitors of the malarial parasite plastid, 96 hour incubation. P. falciparum luciferase reporter growth, 96 h. Potency, µM (highest dose often 28.7 µM), without a hit: at the highest dose activity change, negative = inhibition, actives largely listed as inhibitors. actives 6.9% (n = 320,000). AID 504834, 2011
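Cell-based qHTS: luciferase-tagged P. falciparum in erythrocytes (2% hematocrit, 0.05% parasitemia final) incubated with compounds for 96 hours, 37 C, 5% CO2; luciferase detection reagent then added and luminescence measured.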
AMA1-RON2 inh = qHTS for Inhibitors of AMA1-RON; Towards Development of Antimalarial Drug Lead: Primary Screen; Plasmodium falciparum AMA1 (3D7) - RON2 peptide interaction; AlphaScreen AMA1-biotinylated RON2 peptide binding; Potency, µM (doses to about 58.2 µM), for the others: at the highest dose activity change, negative = inhibition, usual class: inhibitors; actives 0.2% (n = 360,000); AID 720542, 2013;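 further: 0% = vehicle wells and -100% = peptide control; nearly all actives have a fitted effect of over 45% in size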
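AMA1 (3D7) with his tag at 25 nM final met compounds first, then biotinylated RON2 peptide at 25 nM; detection used donor plus acceptor beads, 10 µg/mL apiece, read by AlphaScreen after 30 min at room temperature.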
AmpC no deterg = qHTS Inhibitors of AmpC Beta-Lactamase (assay without detergent); P00811; AmpC nitrocefin hydrolysis, absorbance 480 nm, 0.0001% Triton; Potency, µM (highest dose often 57.1 µM), without a hit: at the top dose activity change, negative = inhibition, most hits filed as inhibitors; actives 0.52% (n = 330,000); AID 485341, 2010;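 further: plate controls were no compound for no effect and no enzyme for full effect; nearly all actives have a fitted effect of over 20% in size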
Target sequence (P00811 whole entry, looked up): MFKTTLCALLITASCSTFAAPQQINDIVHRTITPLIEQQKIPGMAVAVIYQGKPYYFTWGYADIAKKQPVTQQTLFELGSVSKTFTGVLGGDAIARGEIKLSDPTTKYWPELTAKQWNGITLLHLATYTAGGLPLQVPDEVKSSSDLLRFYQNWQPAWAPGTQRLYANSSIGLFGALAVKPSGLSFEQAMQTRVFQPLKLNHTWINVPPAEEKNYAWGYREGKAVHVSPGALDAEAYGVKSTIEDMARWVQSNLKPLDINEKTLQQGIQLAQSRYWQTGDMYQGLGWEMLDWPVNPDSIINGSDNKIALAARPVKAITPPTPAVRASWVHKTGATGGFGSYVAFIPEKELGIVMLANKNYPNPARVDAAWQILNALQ
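AmpC (5.3 nM in the dispensed reagent) in 20 mM phosphate pH 7.0 with 0.01% (detergent screen) or 0.0001% Triton X-100 was preincubated with compounds for 15 min at room temperature. Nitrocefin was then added from an 800 uM solution, and hydrolysis was followed at 480 nm.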
HCV inh = qHTS Assay for Inhibitors of Hepatitis C Virus (HCV). Huh7.5.1 HCVcc-Cre infection, luciferase reporter, 44 h. Potency, µM (top dose mostly 41.8 µM), for inactives: at the highest dose activity change, negative = inhibition, most hits filed as inhibitors. actives 3.4% (n = 340,000)
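1,000 cells/well; 4 h culture; + compound; + HCVcc-Cre (~0.5 moi); 44 h; luciferase substrate, RT 15 min; read 15 sec.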
Pf growth 48h = Primary qHTS for delayed death inhibitors of the malarial parasite plastid, 48 hour incubation; Potency, µM (doses to about 28.7 µM), for the others: top-dose activity change, negative = inhibition, hits mostly inhibitors; actives 5.9% (n = 310,000); P. falciparum luciferase growth in erythrocytes, 48 h
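First compound was added to culture medium, then infected red cells at 0.1% parasitemia and 2% hematocrit (final). After incubation at 37 C under 5% CO2, luciferase detection reagent was dispensed and light output recorded.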
AmpC detergent = qHTS Inhibitors of AmpC Beta-Lactamase (assay with detergent). P00811. AmpC hydrolysis of nitrocefin, absorbance 480 nm, 0.01% Triton. Potency, µM (titrated, usually from 114 µM), for the others: top-dose activity change, negative = inhibition, hits mostly inhibitors. actives 0.041% (n = 370,000). AID 485294, 2010;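 further: 0% = no-compound wells and -100% = no-enzyme wells; nearly all actives have a fitted effect of over 25% in size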
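AmpC (5.3 nM in the dispensed reagent) in 20 mM phosphate pH 7.0 with 0.01% (detergent screen) or 0.0001% Triton X-100 was preincubated with compounds for 15 min at room temperature. Nitrocefin was then added from an 800 uM solution, and hydrolysis was followed at 480 nm.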
* = called active by the depositor; [ ] = remark or other dose. The call rests on the fitted dose curve; in most records, active means well fitted curve in the direction sought with a large enough effect; inconclusive means small, poorly fitted or top-dose-only effect, or another doubt; inactive means no such curve, though single readings can be large; an effect the other way counts as inactive or inconclusive. Unless noted, on the % scale 0 is the no-effect control and ±100 the full control effect; potency means the concentration at half of the fitted maximal effect.

Screening Cc1ncc(CO)c(/C=N/NC(=O)c2ccc(Br)cc2)c1O returned Pf growth 96h inconclusive, AmpC no deterg -41%, HCV inh 9%, Pf growth 48h inconclusive and AmpC detergent -21%.
CCOC(=O)CSc1nc(C2CC2)cc(-c2ccc(Cl)cc2)c1C#N was read as Pf growth 96h -27%, AMA1-RON2 inh 25%, AmpC no deterg -20%, HCV inh 12%, Pf growth 48h 10µM* and AmpC detergent 5%.
For COc1ccc(CN2CCNC(=O)C2CC(=O)NC2CCCCC2)c(OC)c1 (stereo unspecified) the results were Pf growth 96h 9.3µM*, AMA1-RON2 inh 14%, AmpC no deterg 77%, HCV inh 14%, Pf growth 48h -17% and AmpC detergent 4%.
COC(=O)c1c(SC)nc2ccccc2c1OCc1ccc(C)cc1C was read as AmpC detergent 11%.
For COc1cccc(NC(=O)CC(=O)Nc2ccc3nc4n(c(=O)c3c2)CCCCC4)c1 the results were AmpC detergent 5%.
Screening CNS(=O)(=O)c1cc(-c2nnc(Nc3ccc(NC(C)=O)cc3)c3ccccc23)ccc1C returned Pf growth 96h inconclusive, AMA1-RON2 inh -1%, AmpC no deterg -6%, HCV inh -29%, Pf growth 48h 10µM* and AmpC detergent 2%.
CC(C)OCCCNc1ncnc2c1[nH]c1ccccc12 was read as Pf growth 96h inconclusive, AMA1-RON2 inh 0%, AmpC no deterg -28%, HCV inh 2.5µM*, Pf growth 48h 5.9µM* and AmpC detergent 2%.
For CSc1nc2n(n1)C(C)C1=C(CCCC1=O)N2 (stereo unspecified) the results were Pf growth 96h 2.9µM*, AMA1-RON2 inh -9%, AmpC no deterg -17%, HCV inh 0%, Pf growth 48h 3% and AmpC detergent -9%.
COc1ccc(Br)cc1CNC(=O)CCCn1c(=O)c2cccn2c2ccccc21 was read as AmpC detergent 0%.
COc1ccc(CCNC(=S)N2CCN(S(=O)(=O)c3ccccc3)CC2)cc1 was read as Pf growth 96h inconclusive, AMA1-RON2 inh 3%, AmpC no deterg -30%, HCV inh inconclusive, Pf growth 48h 10µM* and AmpC detergent -13%.
Screening Cc1ccc(C)c(CSc2c(C(C)C)cnc3c2c(=O)n(C)c(=O)n3C)c1 returned AmpC detergent -3%.
`COc1ccc(Nc2nc(-c3cccs3)nc3ccccc23)cc1` gave Pf growth 96h 0%, AMA1-RON2 inh -8%[2.32 µM], AmpC no deterg -26%, HCV inh 4.5µM*, Pf growth 48h -14% and AmpC detergent 11%.
For COc1ccc2c(c1)c(=O)c(C(=O)c1ccc(F)cc1)cn2CC(=O)Nc1ccc2c(c1)OCO2 the results were AmpC detergent 10%.
`CCCc1ccc(S(=O)(=O)N2CCC(Oc3ccc(-n4cnnn4)cc3)CC2)cc1` gave AmpC detergent 21%.
For Cc1ccc(NS(=O)(=O)c2ccc3nc(-c4ccccc4)[nH]c3c2)c(Cl)c1 the results were AmpC detergent 7%.
For Cc1ccc(S(=O)(=O)N(CC(=O)NCCC2=CCCCC2)Cc2ccccc2F)cc1 the results were Pf growth 96h 12µM*, AMA1-RON2 inh 6%, AmpC no deterg 21%, HCV inh inconclusive, Pf growth 48h inconclusive and AmpC detergent inconclusive.
O=C(Nc1sc2c(c1C(=O)NCC1CCCO1)CCC2)c1cc(=O)c2ccccc2o1 (stereo unspecified) was read as AmpC detergent -1%.
`Cc1ccc(NC(=O)c2ccc(Cl)c(NC(=O)c3cccs3)c2)cc1` gave Pf growth 96h inconclusive, AMA1-RON2 inh -13%, AmpC no deterg -52%, HCV inh 13µM*, Pf growth 48h 8% and AmpC detergent 0%.
Screening CCOc1ccccc1CNC(=O)CN1C(=O)C2CCCCN2c2ccc(C(=O)N(C)C)cc21 (stereo unspecified) returned AmpC detergent 14%.
For O=C(Nc1ccc(N2CCCCC2)c(S(=O)(=O)Nc2ccccc2Cl)c1)c1cccnc1 the results were AMA1-RON2 inh -2%, AmpC no deterg 5% and HCV inh 13µM*.
For CCc1ccc(C(=O)CSc2n[nH]c(-c3ccncc3)n2)cc1 the results were Pf growth 96h 5.2µM*, AMA1-RON2 inh -1%, AmpC no deterg -35%, HCV inh -28% and AmpC detergent 8%.
`COc1ccc(N2CCN(C(=O)c3cccn4c(=O)c5ccc(Cl)cc5nc34)CC2)cc1` gave AmpC detergent 8%.
For COc1cc(CNCCCN2CCOCC2)cc(Br)c1OCC(=O)N1CCCCC1 the results were Pf growth 96h 10%, AMA1-RON2 inh -5%, AmpC no deterg 11%, HCV inh inconclusive, Pf growth 48h -3% and AmpC detergent -14%.
Cc1cc2c(cc1C)CSC(c1c(O)ccc3ccccc13)SC2 was read as AMA1-RON2 inh -1%, AmpC no deterg -55%, HCV inh inconclusive, Pf growth 48h 12µM* and AmpC detergent 0%.
